# Experimental data: PubChem BioAssay (EPA / NIEHS)
# Results filed as inconclusive are left out. More than one record can exist for a structure, and the calls need not agree. Calls of active or inactive are those of the source. How the source made its calls, unless noted: active means hit-call score of the fitted dose curve at least 0.9, where 1 is the maximum; inconclusive means response in the unintended direction; inactive means score below 0.9.
# Assays:
# [1] = biological target: Estrogen-related receptor gamma (Homo sapiens) (UniProt P62508); experiment: ATG_ERRg_TRANS: Attagene TRANS-FACTORIAL HepG2 Assay for human Estrogen-Related Receptor gamma (ERRg) (AID 2282977); details: HepG2 Attagene TRANS reporter, ERRg transactivation;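 further: hits increase reporter signal over DMSO so potencies reflect activators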
# Sequence of Estrogen-related receptor gamma (Homo sapiens) (P62508 whole entry, looked up, the tested form may be a part): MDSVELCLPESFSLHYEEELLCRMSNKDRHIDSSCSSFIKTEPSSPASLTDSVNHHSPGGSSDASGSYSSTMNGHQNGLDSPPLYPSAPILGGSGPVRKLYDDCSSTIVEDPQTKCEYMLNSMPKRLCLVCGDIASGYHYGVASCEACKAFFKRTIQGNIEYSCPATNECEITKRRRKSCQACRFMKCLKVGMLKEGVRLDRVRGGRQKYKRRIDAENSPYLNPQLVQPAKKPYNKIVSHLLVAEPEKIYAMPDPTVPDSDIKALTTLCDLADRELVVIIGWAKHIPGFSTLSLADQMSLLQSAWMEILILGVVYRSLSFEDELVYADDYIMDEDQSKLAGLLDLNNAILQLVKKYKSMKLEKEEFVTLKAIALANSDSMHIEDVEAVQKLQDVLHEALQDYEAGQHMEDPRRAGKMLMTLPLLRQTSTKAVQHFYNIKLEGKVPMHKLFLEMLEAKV
# Method in brief: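 Transient HepG2 transfectants, 24 h compound exposure, GAL4-UAS reporter mRNA by RT-PCR/6-FAM labelling/capillary electrophoresis; positive direction vs DMSO.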
# [2] = biological target: human Vitamin D Receptor (VDR), VDR (gene 7421) (UniProt P11473); experiment: ATG_VDR_TRANS: Attagene TRANS-FACTORIAL HepG2 Assay for human Vitamin D Receptor (VDR) (AID 2283022)
# Sequence of human Vitamin D Receptor (VDR), VDR (gene 7421) (P11473 whole entry, looked up, the tested form may be a part): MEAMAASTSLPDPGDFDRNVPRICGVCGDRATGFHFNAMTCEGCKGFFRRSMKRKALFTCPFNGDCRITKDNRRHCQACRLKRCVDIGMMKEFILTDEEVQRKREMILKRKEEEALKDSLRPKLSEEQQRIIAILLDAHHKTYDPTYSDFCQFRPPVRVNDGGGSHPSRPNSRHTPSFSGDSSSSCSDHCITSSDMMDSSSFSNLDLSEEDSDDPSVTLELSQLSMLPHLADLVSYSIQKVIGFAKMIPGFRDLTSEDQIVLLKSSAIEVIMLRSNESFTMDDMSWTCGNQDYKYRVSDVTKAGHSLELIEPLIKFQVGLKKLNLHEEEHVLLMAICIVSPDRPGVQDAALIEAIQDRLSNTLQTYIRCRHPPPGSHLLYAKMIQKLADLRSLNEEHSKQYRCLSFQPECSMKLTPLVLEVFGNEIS
# Method in brief: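 Fluorescence of labelled reporter cDNA fragments, resolved by capillary electrophoresis, gives mRNA induction after 24 h treatment of HepG2 cells carrying transfected Gal4-fusion reporter units. Activity is fitted in the positive direction with DMSO as baseline.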
# [3] = biological target: Bile acid receptor (Homo sapiens) (UniProt Q96RI1); experiment: ATG_FXR_TRANS: Attagene TRANS-FACTORIAL HepG2 Assay for Farnesoid X Receptor (FXR) (AID 2282979); details: HepG2 Attagene TRANS FXR-GAL4 reporter transcription;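 further: hits raise reporter mRNA above DMSO so AC50 marks FXR activation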
# Sequence of Bile acid receptor (Homo sapiens) (Q96RI1 whole entry, looked up, the tested form may be a part): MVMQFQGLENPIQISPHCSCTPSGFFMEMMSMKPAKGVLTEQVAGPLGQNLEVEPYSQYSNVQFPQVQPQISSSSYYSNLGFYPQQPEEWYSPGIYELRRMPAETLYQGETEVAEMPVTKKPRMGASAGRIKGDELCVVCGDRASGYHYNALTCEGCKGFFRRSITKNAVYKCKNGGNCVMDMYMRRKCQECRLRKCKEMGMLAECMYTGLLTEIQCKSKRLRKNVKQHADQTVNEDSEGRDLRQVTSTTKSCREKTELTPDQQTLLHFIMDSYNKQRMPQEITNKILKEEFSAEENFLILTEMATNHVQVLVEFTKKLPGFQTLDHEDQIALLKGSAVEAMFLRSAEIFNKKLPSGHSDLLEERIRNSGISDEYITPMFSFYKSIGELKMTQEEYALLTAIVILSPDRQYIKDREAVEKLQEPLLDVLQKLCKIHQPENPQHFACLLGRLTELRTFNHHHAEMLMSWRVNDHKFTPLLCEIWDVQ
# Method in brief: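 Chimeric FXR-GAL4 activity in transiently transfected human HepG2 liver cells is scored as induction of reporter mRNA after 24 h of dosing. Detection uses RT-PCR with fluorescent labelling and capillary electrophoresis, with DMSO serving as baseline.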
# [4] = biological target: Retinoic acid receptor RXR-alpha (Homo sapiens) (UniProt P19793); experiment: ATG_RXRa_TRANS: Attagene TRANS-FACTORIAL HepG2 Assay for human Retinoid X Receptor alpha (RXRa) (AID 2283012)
# Sequence of Retinoic acid receptor RXR-alpha (Homo sapiens) (P19793 whole entry, looked up, the tested form may be a part): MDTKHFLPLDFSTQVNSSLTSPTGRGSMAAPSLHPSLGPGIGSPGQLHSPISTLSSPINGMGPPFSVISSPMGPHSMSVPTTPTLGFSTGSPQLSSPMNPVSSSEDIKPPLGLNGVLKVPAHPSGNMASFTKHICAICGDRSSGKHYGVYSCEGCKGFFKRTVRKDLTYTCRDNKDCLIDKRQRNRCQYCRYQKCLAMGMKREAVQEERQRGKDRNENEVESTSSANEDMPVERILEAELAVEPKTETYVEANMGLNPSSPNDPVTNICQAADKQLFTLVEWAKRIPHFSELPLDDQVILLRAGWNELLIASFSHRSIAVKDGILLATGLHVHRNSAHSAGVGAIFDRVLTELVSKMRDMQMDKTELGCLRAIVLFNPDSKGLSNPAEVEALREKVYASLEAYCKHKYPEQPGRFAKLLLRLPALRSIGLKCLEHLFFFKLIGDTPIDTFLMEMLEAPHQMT
# Method in brief: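 Cells (HepG2) carried transiently transfected GAL4-responsive reporter units. Following a 24 h chemical incubation, reporter mRNA induction was read via RT-PCR fragment analysis; DMSO served as negative control and baseline.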
# [5] = biological target: Estrogen receptor beta (Homo sapiens) (UniProt Q92731); experiment: OT_ER_ERbERb_0480: Odyssey Thera (OT) 8-hour HEK293T Protein-Complementation Assay for Estrogen Receptor-beta/-beta Homodimer (AID 2283357);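 further: active means signal gain over DMSO baseline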
# Sequence of Estrogen receptor beta (Homo sapiens) (Q92731 whole entry, looked up, the tested form may be a part): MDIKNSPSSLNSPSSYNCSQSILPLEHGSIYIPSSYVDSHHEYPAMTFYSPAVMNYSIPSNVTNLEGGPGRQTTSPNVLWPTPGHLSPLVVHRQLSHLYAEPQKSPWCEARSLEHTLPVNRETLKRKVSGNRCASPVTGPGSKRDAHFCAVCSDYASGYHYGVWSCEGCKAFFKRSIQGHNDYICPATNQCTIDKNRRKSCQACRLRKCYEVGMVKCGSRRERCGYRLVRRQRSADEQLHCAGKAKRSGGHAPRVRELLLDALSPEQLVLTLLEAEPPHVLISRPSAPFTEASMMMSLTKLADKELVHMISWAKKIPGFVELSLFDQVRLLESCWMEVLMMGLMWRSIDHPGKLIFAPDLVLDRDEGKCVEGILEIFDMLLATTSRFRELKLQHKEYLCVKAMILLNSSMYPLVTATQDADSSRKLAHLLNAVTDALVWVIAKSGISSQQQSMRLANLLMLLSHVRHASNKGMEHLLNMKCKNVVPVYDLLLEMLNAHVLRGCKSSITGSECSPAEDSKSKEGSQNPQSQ
# Method in brief: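 Readout: increase in mean fluorescence intensity (nucleus for agonists; nucleus plus cytoplasm for antagonists) relative to DMSO, from a reporter-fragment complementation of human ER-beta LBD homodimer in HEK293T cells dosed 8 hours.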
# [6] = biological target: Estrogen receptor beta (Homo sapiens) (UniProt Q92731); experiment: OT_ER_ERbERb_1440: Odyssey Thera (OT) 24-hour HEK293T Protein-Complementation Assay for Estrogen Receptor-beta/-beta Homodimer (AID 2283380);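 further: fluorescence gain from ER beta LBD homodimer complementation read by laser scanning cytometry; scored as signal increase over DMSO baseline for both agonists and antagonists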
# Method in brief: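 HEK293T cells stably expressing human ER-beta LBD (aa 310-547) PCA homodimer pair, dosed 24 h; formaldehyde-fixed, Draq5-stained. Readout: increase in nuclear (agonist) or nuclear plus cytoplasmic (antagonist) fluorescence intensity versus DMSO, gain-of-signal fitting.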
# [7] = biological target: Retinoic acid receptor RXR-alpha (Homo sapiens) (UniProt P19793); experiment: OT_NURR1_NURR1RXRa_0480: Odyssey Thera (OT) 8-hour HEK293T Protein Complementation Assay for Nurr1/retinoid X receptor (RXR) (AID 2283385)
# Method in brief: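 Compounds are applied to HEK293T cells carrying Nurr1 and RXRα linked to reporter fragments. After 8 h, fluorescence intensity reports heterodimer formation, with DMSO as baseline.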
# [8] = biological target: Peroxisome proliferator-activated receptor gamma (Homo sapiens) (UniProt P37231); experiment: OT_PPARg_PPARgSRC1_0480: Odyssey Thera (OT) 8-hour Protein-Complementation Assay for Peroxisome Proliferator-activated Receptor Gamma / SRC-1 Co-activator (AID 2283387);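 further: nuclear to cytoplasmic split Venus YFP fluorescence ratio reporting PPARg SRC-1 interaction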
# Sequence of Peroxisome proliferator-activated receptor gamma (Homo sapiens) (P37231 whole entry, looked up, the tested form may be a part): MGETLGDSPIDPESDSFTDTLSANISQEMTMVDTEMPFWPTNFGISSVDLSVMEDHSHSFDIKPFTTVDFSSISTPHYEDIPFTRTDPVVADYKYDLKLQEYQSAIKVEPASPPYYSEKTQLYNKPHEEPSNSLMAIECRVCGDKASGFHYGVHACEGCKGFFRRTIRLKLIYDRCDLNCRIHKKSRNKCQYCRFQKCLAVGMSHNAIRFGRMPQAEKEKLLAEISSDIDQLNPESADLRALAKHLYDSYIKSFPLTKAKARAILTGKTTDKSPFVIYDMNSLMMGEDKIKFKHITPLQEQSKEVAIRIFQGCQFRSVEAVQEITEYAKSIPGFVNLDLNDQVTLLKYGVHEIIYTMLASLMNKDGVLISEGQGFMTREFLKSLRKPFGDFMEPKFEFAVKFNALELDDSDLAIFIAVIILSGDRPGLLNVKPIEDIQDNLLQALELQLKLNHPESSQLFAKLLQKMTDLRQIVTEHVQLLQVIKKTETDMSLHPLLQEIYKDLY
# Method in brief: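 Read-out: 488 nm N/C fluorescence ratio from complemented Venus YFP fragments, ≥350 cells per image, gain-of-signal fitted against DMSO baseline. Fusions of PPARg/SRC-1 with IFP1/IFP2 expressed transiently in HEK293T; compounds applied 8 h.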
# [9] = biological target: Peroxisome proliferator-activated receptor gamma (Homo sapiens) (UniProt P37231); experiment: OT_PPARg_PPARgSRC1_1440: Odyssey Thera (OT) 24-hour Protein-Complementation Assay for Peroxisome Proliferator-activated Receptor Gamma/ SRC-1 Co-activator (AID 2283388);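 further: nuclear to cytoplasmic ratio of reconstituted Venus YFP fluorescence in fixed imaged cells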
# Method in brief: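 Transient HEK293T, YFP fragments 1-158/159-239 (mutant IFP1/IFP2) fused to PPARg/SRC-1; 24 h dosing; fix 4% formaldehyde, Draq5; Opera imaging 488/635 nm; N/C ratio, gain vs DMSO.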
# [10] = ACEA_AR_agonist_AUC_viability: ACEA Biosciences xCELLigence Real-Time Cell Analysis on Androgen Receptor Agonism for Viability (AID 2283775)
# Method in brief: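 Read-out is area under the impedance curve at 80 h post-dose in 22Rv1 cells, with DMSO as baseline and signal loss taken as reduced viability. Compounds ran in duplicate from 100 uM final.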
# [11] = ACEA_AR_antagonist_AUC_viability: ACEA Biosciences xCELLigence Real-Time Cell Analysis on Androgen Receptor Antagonism for Viability (AID 2283776);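 further: 22Rv1 human prostate cancer cells growing on impedance electrode plates; area under impedance growth curve at 80 h after dosing as viability; hits lower the growth signal relative to DMSO meaning cytotoxicity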
# Method in brief: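 Real-time electrical impedance tracks 22Rv1 proliferation after continuous compound exposure (top 100 uM final, 1:4 steps, 8 concentrations). The 80 h area-under-curve serves as the cytotoxicity readout relative to DMSO.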
# [12] = CCTE_Harrill_HTTr_CellCount_MCF7: CCTE's Cell Proliferation Assessment for the High-Throughput Transcriptomics (HTTr) Platform, Harrill Lab (AID 2284012);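 further: count of Hoechst-stained nuclei per well by high-content imaging in MCF-7 cells; cells exposed to compound for six hours; intended direction is loss of nuclei count meaning fewer cells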
# Method in brief: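 Nuclei counting (Hoechst, high content imaging) in MCF-7 after a 6 h treatment at eight concentrations. Activity fitted bidirectionally, DMSO as negative control.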
# [13] = ATG_ERE_CIS: Attagene CIS-FACTORIAL HepG2 Assay for Estrogen Response Element (ERE) (AID 2282940; active means hit-call score of the fitted dose curve at least 0.9, where 1 is the maximum; inactive means score below 0.9); details: HepG2 ERE cis-reporter, Attagene RNA transcript; actives raise or lower the signal
# Method in brief: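 Measuring endogenous transcription factor output, the assay doses transfected HepG2 cells for 24 hours and quantifies reporter transcripts by fluorescent RT-PCR and capillary electrophoresis, with DMSO as baseline.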
# [14] = biological target: Estrogen receptor (Homo sapiens) (UniProt P03372); experiment: ATG_ERa_TRANS: Attagene TRANS-FACTORIAL HepG2 Assay for human Estrogen Receptor alpha (ERa) (AID 2282970); details: HepG2 Attagene TRANS ERa GAL4 reporter, mRNA
# Sequence of Estrogen receptor (Homo sapiens) (P03372 whole entry, looked up, the tested form may be a part): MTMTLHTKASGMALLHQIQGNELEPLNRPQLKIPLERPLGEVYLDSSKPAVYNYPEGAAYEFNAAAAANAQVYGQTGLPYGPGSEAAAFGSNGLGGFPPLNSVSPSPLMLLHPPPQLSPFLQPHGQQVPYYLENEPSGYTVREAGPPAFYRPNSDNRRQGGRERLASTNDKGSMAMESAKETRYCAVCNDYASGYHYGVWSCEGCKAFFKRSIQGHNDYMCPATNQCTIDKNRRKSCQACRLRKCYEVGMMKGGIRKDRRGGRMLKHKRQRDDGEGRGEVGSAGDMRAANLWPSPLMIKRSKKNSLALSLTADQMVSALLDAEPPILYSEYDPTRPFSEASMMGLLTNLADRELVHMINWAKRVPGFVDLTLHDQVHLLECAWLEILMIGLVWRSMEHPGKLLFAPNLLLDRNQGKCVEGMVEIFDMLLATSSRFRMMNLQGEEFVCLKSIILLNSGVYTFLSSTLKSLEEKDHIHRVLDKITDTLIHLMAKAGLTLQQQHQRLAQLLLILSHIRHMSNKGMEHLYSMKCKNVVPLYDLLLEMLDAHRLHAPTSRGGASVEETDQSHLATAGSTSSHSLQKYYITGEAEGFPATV
# Method in brief: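 Transactivation via ERa-Gal4 chimera in HepG2; 24 hour incubation; reporter mRNA detected by fluorescence RT-PCR and capillary electrophoresis.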
# [15] = biological target: Steroid hormone receptor ERR1 (Homo sapiens) (UniProt P11474); experiment: ATG_ERRa_TRANS: Attagene TRANS-FACTORIAL HepG2 Assay for human Estrogen-Related Receptor alpha (ERRa) (AID 2282971); details: HepG2 Attagene TRANS reporter, ERRa transactivation
# Sequence of Steroid hormone receptor ERR1 (Homo sapiens) (P11474 whole entry, looked up, the tested form may be a part): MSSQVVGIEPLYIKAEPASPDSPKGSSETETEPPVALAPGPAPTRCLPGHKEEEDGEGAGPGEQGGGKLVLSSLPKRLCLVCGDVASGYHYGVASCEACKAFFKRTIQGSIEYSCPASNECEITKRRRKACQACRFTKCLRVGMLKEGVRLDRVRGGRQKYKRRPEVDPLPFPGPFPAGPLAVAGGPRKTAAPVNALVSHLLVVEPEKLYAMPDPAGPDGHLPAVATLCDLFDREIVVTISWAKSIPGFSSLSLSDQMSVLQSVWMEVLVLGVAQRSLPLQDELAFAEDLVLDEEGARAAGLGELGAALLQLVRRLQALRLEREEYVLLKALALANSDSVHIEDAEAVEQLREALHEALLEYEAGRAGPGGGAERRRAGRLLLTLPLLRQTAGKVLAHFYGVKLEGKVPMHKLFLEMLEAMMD
# Method in brief: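 HepG2 cells were transiently transfected with multiple GAL4-UAS reporter units, then dosed with compound for 24 h. Total RNA was reverse-transcribed, reporter cDNA PCR-amplified and fluorescently labelled, and fragments resolved by capillary electrophoresis; induction was compared with DMSO.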
# [16] = BSK_3C_TissueFactor: BioMAP Diversity Plus: 3C Assay for Tissue Factor Biomarker Activity (AID 2282997; active means hit-call score of the fitted dose curve at least 0.9, where 1 is the maximum; inactive means score below 0.9); details: BioMAP 3C HUVEC, tissue factor biomarker readout; actives raise or lower the signal
# Method in brief: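 Values derive from bidirectional curve fitting against DMSO of Tissue Factor ELISA signals, taken 24 h after dosing primary human umbilical vein endothelial cells.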
# [17] = BSK_3C_uPAR: BioMAP Diversity Plus: 3C Assay for Urokinase-type plasminogen activator receptor (uPAR) Biomarker Activity (AID 2282998; active means hit-call score of the fitted dose curve at least 0.9, where 1 is the maximum; inactive means score below 0.9); details: BioMAP 3C HUVEC, uPAR biomarker ELISA; actives raise or lower the signal
# Method in brief: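 Readout: ELISA for surface uPAR. System: human umbilical vein endothelial primary cells, 24 h after chemical exposure. Analysis: bidirectional fit, DMSO baseline.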
# [18] = BSK_4H_Eotaxin3: BioMAP Diversity Plus: 4H Assay for Eotaxin 3 Biomarker Activity (AID 2283000; active means hit-call score of the fitted dose curve at least 0.9, where 1 is the maximum; inactive means score below 0.9;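 on outcome: CCL26 protein level quantified by ELISA in parallel with SRB cytotoxicity check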); details: primary human endothelial cells (HUVEC); actives raise or lower the signal
# Method in brief: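 Endothelial primary cells (human umbilical vein) exposed to compound for 24 h. ELISA detection of Eotaxin-3.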
# [19] = read-out: Interleukin-1 alpha (IL1a), IL1A (gene 3552); experiment: BSK_BE3C_IL1a: BioMAP Diversity Plus: BE3C Assay for Interleukin-1 alpha (IL1a) Biomarker Activity (AID 2283016; active means hit-call score of the fitted dose curve at least 0.9, where 1 is the maximum; inactive means score below 0.9); details: primary human bronchial epithelial cells; actives raise or lower the signal
# Method in brief: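 Cultures of primary human bronchial epithelial cells receive test chemical. After 24 h, IL-1a is quantified by ELISA, while parallel wells are fixed in TCA and SRB-stained for total protein. Changes in either direction are fitted relative to DMSO.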
# [20] = read-out: Monokine induced gamma interferon (MIG), CXCL9 (gene 4283); experiment: BSK_3C_MIG: BioMAP Diversity Plus: 3C Assay for Monokine induced gamma interferon (MIG) Biomarker Activity (AID 2283021; active means hit-call score of the fitted dose curve at least 0.9, where 1 is the maximum; inactive means score below 0.9); details: primary human endothelial cells (HUVEC); actives raise or lower the signal
# Method in brief: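 After 24 h of treatment, human umbilical vein endothelial cultures (3C system) had their MIG biomarker level determined by ELISA, with DMSO serving as negative control.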
smiles,measurement,setting,value
O=[N+]([O-])c1cc([N+](=O)[O-])c2ccccc2c1,outcome,[1],inactive
same,outcome,[2],inactive
O=C1Nc2ccc(Cl)cc2C(c2ccccc2)=NC1O (stereo not given),outcome,[3],inactive
same,outcome,[4],inactive
same,outcome,[5],inactive
same,outcome,[6],inactive
same,outcome,[7],inactive
same,outcome,[8],inactive
same,outcome,[9],inactive
same,outcome,[10],inactive
same,outcome,[11],inactive
same,outcome,[12],inactive
BrCBr,outcome,[13],inactive
same,outcome,[14],inactive
N#Cc1cccc(C#N)c1,outcome,[4],inactive
C=CC(=O)OCCCCOC(=O)C=C,outcome,[13],inactive
same,outcome,[1],inactive
same,outcome,[2],inactive
COC(=O)c1ccccc1S(=O)(=O)NC(=O)Nc1nc(C)cc(C)n1,outcome,[2],inactive
same,outcome,[12],inactive
CCOC(=O)NC(=S)Nc1ccccc1NC(=S)NC(=O)OCC,outcome,[15],inactive
same,outcome,[1],inactive
same,outcome,[5],inactive
same,outcome,[6],inactive
same,outcome,[8],inactive
same,outcome,[9],inactive
same,AC50,[11],4.35 µM (active)
same,outcome,[12],inactive
O=[N+]([O-])c1cc(C(F)(F)F)c(Cl)c([N+](=O)[O-])c1Cl,outcome,[13],inactive
same,AC50,[14],14.6 µM (active)
same,AC50,[3],53.3 µM (active)
CCC[N+](=O)[O-],outcome,[12],inactive
c1ccc2c(c1)CCCC2,outcome,[13],inactive
same,outcome,[14],inactive
same,outcome,[3],inactive
same,outcome,[4],inactive
same,outcome,[2],inactive
same,outcome,[5],inactive
same,outcome,[6],inactive
same,outcome,[7],inactive
same,outcome,[8],inactive
same,outcome,[9],inactive
same,outcome,[10],inactive
same,outcome,[11],inactive
CNC(=O)Oc1cc(C)c(SC)c(C)c1,AC50,[13],26.5 µM (active)
same,AC50,[14],8.61 µM (active)
same,outcome,[16],inactive
same,outcome,[17],inactive
same,AC50,[18],20 µM (active)
same,outcome,[19],inactive
same,outcome,[20],inactive
same,outcome,[2],inactive
same,outcome,[12],inactive
CCC(C)c1cc(C(C)(C)C)cc(-n2nc3ccccc3n2)c1O (stereo not given),outcome,[3],inactive
CCOC(=O)COc1ccc(Cl)cc1Cl,outcome,[7],inactive
same,outcome,[12],inactive
C=Cc1cccc(CCl)c1,outcome,[13],inactive
CN1C[C@H](C(=O)N[C@]2(C)O[C@@]3(O)[C@@H]4CCCN4C(=O)[C@H](Cc4ccccc4)N3C2=O)C=C2c3cccc4[nH]cc(c34)C[C@H]21,outcome,[13],inactive
same,outcome,[3],inactive
same,outcome,[2],inactive
O=[N+]([O-])O,outcome,[16],inactive
same,outcome,[17],inactive
same,AC50,[18],0.433 µM (active)
same,outcome,[18],inactive
same,outcome,[19],inactive
same,outcome,[20],inactive
same,outcome,[7],inactive
same,outcome,[8],inactive
same,outcome,[9],inactive
same,outcome,[10],inactive
same,outcome,[11],inactive
same,outcome,[12],inactive
O=C(O)c1cc[c]([Hg][Cl])cc1,outcome,[13],inactive
same,outcome,[14],inactive
same,outcome,[4],inactive
